# Target: Tumor necrosis factor receptor superfamily member 10B (Homo sapiens) (UniProt O14763)
# Test: caspase-8 TRAIL sensitization, hit retest, confirmation, cell-based, NB7+caspase-8, with/without TRAIL, luminescence panel (AID 651596)
# Conditions: NB7 neuroblastoma + caspase-8, TRAIL sensitization, luminescence viability, with TRAIL, mean of runs, at 10 µM, stronger effect = higher value; in the data active = activity above about 50%; inactive = the rest
# Tumor necrosis factor receptor superfamily member 10B (Homo sapiens), sequence (O14763 whole entry, looked up): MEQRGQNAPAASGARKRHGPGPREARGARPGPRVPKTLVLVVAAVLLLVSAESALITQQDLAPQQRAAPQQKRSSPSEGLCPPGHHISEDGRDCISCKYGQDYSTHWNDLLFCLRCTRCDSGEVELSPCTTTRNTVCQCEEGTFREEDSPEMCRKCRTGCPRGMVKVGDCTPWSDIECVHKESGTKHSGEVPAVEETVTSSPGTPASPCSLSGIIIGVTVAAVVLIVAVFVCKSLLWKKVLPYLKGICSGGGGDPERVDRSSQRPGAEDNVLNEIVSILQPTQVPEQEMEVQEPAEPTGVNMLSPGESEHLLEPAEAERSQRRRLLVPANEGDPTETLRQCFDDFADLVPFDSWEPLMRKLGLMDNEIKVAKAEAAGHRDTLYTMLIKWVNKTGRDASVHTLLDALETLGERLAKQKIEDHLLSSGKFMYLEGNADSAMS
row,Compound,activity [%]
1,Cc1ccc(OCC(=O)Nc2ccccc2C(N)=O)cc1,66.8
2,COc1ccc(C(=O)O/N=C(\N)Cc2ccc(Cl)cc2)cc1OC,99.3
3,CCC1CCCCN1Cc1nc(Cc2ccccc2Cl)no1 (stereo not given),-9.55
4,Cc1ccccc1/C=C/c1nc2ccccc2c(=O)[nH]1,56.1
5,Cc1cnc(NC(=O)c2ccc(OCC3CCCO3)cc2)s1 (stereo not given),93.3
6,Cn1cc([N+](=O)[O-])c(C(=O)Nc2nc(-c3ccc(Cl)cc3)cs2)n1,97.3
7,O=C(CSc1nnc(NC(=O)c2ccc(F)cc2)s1)NCc1ccco1,64.4
8,N#CC1=C(N)N2C(=C(C#N)C1c1cccc(Br)c1)Nc1ccccc12 (stereo not given),55.6
9,O=C(CSc1nnc(-c2ccccc2)o1)Nc1ccccc1F,55.1
10,CCOc1cc(/C=N\NC(=O)c2ccc(NC(=O)C(C)(C)C)cc2)ccc1OC(=O)c1cccc(C)c1,73.5
11,C#Cc1ccc(NC(=O)C2(C)CCN2C(=O)c2ccccc2CCc2ccccc2)cc1 (stereo not given),91.2
12,COc1ccc(C(=O)Nc2ccc3ccccc3c2)cc1,76.8
13,Cc1ccccc1C(=O)Nc1nnc(SCC(=O)NCc2ccco2)s1,61.1
14,O=C(Nc1nc2ccccc2[nH]1)c1ccc(OC(F)F)cc1,95.3
15,C/C(=N\NC(=O)c1ccccc1F)c1cccc(NC(=O)c2ccc(C)cc2)c1,59.8
16,OC(c1ccccc1)(c1ccccc1)C1CCN(CCCOc2ccc3c(c2)CCCC3)CC1,38
17,Cc1nc2sc(-c3ccccc3)cc2c(=O)n1N,59.7
18,CCC(=O)Nc1cc2nn(-c3ccccc3)nc2cc1Cl,67.5
19,Cc1ccccc1CS(=O)(=O)c1ncc(Cl)c(C(=O)Nc2ccc(F)cc2)n1,22.5
20,Cc1cccc(-n2ncc3c(NC4CCCCC4)ncnc32)c1,66.7

row,Compound,activity [%]
1,CC1CCc2nc(NC(=O)c3ccco3)sc2C1 (stereo not given),90.5
2,COc1cc(/C=C(/C#N)c2nc3ccccc3[nH]2)ccc1OCC(=O)Nc1ccccc1C,86
3,COc1ccc(N=C2S/C(=C\c3ccc(Cl)c([N+](=O)[O-])c3)C(=O)N2CCN(C)C)cc1,65
4,Cc1nc2c(ccc3nc(NC(=O)c4ccc5c(c4)OCCO5)sc32)s1,82.8
5,CC(=O)Nc1ccc2nc(-c3ccccc3)cn2c1,46.1
6,Cc1nnc(NC(=O)c2ccc(S(=O)(=O)C(F)F)cc2)s1,43.1
7,CCCCCCN(C(=O)CCl)c1ccccc1,98.8
8,CCc1ccc(C2=NN(C(=O)OC)C(O)(C(F)(F)F)C2)cc1 (stereo not given),45.8
9,C/C(=N/NC(=O)c1ccccn1)c1ccco1,35.1
10,Cn1nccc1C(=O)Oc1cccc(/C=N/NC(=O)c2ccccc2O)c1,44.5
11,Cc1ccc(NC(=O)COc2ccccc2[N+](=O)[O-])nc1,60.5
12,CCN1CCN(c2ccc(S(=O)(=O)N3CCCCC3)cc2NC(=O)c2ccc([N+](=O)[O-])o2)CC1,59.8
13,CCCc1ccc(-c2cc(C(=O)N/N=C/c3ccc([N+](=O)[O-])o3)c3ccccc3n2)cc1,91.6
14,CC1(C)N=C(N)N=C(N)N1c1cccc(CC(=O)Nc2ccccc2)c1,77.8
15,O=c1cc(C(Cl)(Cl)Cl)oc2c1ccc1ccccc12,62.7
16,CCOc1cc(NC(=O)CCl)c(OCC)cc1NC(=O)CCl,96.6
17,Nc1c(-c2ccccc2)cnc2cc(-c3ccccc3)nn12,73
18,O=S(=O)(c1ccc(Br)cc1)N1CCN(c2ccc3nnc(-c4ccccc4)n3n2)CC1,76.2
19,Cc1ccc(C(=O)Nc2ncc(C)s2)s1,80.2
20,COn1c(SC2CCCCC2)nc2ccccc2c1=O,60.3

# Test system: not listed separately
# Test: as above
# Conditions: NB7 neuroblastoma + caspase-8, without TRAIL, luminescence viability, without TRAIL, mean of runs, at 10 µM
row,Compound,activity [%]
1,Cc1ccc(OCC(=O)Nc2ccccc2C(N)=O)cc1,68.1
2,COc1ccc(C(=O)O/N=C(\N)Cc2ccc(Cl)cc2)cc1OC,95.8
3,CCC1CCCCN1Cc1nc(Cc2ccccc2Cl)no1 (stereo not given),-33.1
4,Cc1ccccc1/C=C/c1nc2ccccc2c(=O)[nH]1,58.7
5,Cc1cnc(NC(=O)c2ccc(OCC3CCCO3)cc2)s1 (stereo not given),94.7
6,Cn1cc([N+](=O)[O-])c(C(=O)Nc2nc(-c3ccc(Cl)cc3)cs2)n1,98.7
7,O=C(CSc1nnc(NC(=O)c2ccc(F)cc2)s1)NCc1ccco1,62.4
8,N#CC1=C(N)N2C(=C(C#N)C1c1cccc(Br)c1)Nc1ccccc12 (stereo not given),61.6
9,O=C(CSc1nnc(-c2ccccc2)o1)Nc1ccccc1F,43.5
10,CCOc1cc(/C=N\NC(=O)c2ccc(NC(=O)C(C)(C)C)cc2)ccc1OC(=O)c1cccc(C)c1,47.2
11,C#Cc1ccc(NC(=O)C2(C)CCN2C(=O)c2ccccc2CCc2ccccc2)cc1 (stereo not given),95.9
12,COc1ccc(C(=O)Nc2ccc3ccccc3c2)cc1,74.5
13,Cc1ccccc1C(=O)Nc1nnc(SCC(=O)NCc2ccco2)s1,58.2
14,O=C(Nc1nc2ccccc2[nH]1)c1ccc(OC(F)F)cc1,94.6
15,C/C(=N\NC(=O)c1ccccc1F)c1cccc(NC(=O)c2ccc(C)cc2)c1,71.5
16,OC(c1ccccc1)(c1ccccc1)C1CCN(CCCOc2ccc3c(c2)CCCC3)CC1,48.9
17,Cc1nc2sc(-c3ccccc3)cc2c(=O)n1N,44.8
18,CCC(=O)Nc1cc2nn(-c3ccccc3)nc2cc1Cl,65.9
19,Cc1ccccc1CS(=O)(=O)c1ncc(Cl)c(C(=O)Nc2ccc(F)cc2)n1,24.9
20,Cc1cccc(-n2ncc3c(NC4CCCCC4)ncnc32)c1,54.5

row,Compound,activity [%]
1,CC1CCc2nc(NC(=O)c3ccco3)sc2C1 (stereo not given),89
2,COc1cc(/C=C(/C#N)c2nc3ccccc3[nH]2)ccc1OCC(=O)Nc1ccccc1C,97.8
3,COc1ccc(N=C2S/C(=C\c3ccc(Cl)c([N+](=O)[O-])c3)C(=O)N2CCN(C)C)cc1,90.2
4,Cc1nc2c(ccc3nc(NC(=O)c4ccc5c(c4)OCCO5)sc32)s1,84.3
5,CC(=O)Nc1ccc2nc(-c3ccccc3)cn2c1,52.6
6,Cc1nnc(NC(=O)c2ccc(S(=O)(=O)C(F)F)cc2)s1,42.9
7,CCCCCCN(C(=O)CCl)c1ccccc1,99.2
8,CCc1ccc(C2=NN(C(=O)OC)C(O)(C(F)(F)F)C2)cc1 (stereo not given),59
9,C/C(=N/NC(=O)c1ccccn1)c1ccco1,41.5
10,Cn1nccc1C(=O)Oc1cccc(/C=N/NC(=O)c2ccccc2O)c1,13.6
11,Cc1ccc(NC(=O)COc2ccccc2[N+](=O)[O-])nc1,62.8
12,CCN1CCN(c2ccc(S(=O)(=O)N3CCCCC3)cc2NC(=O)c2ccc([N+](=O)[O-])o2)CC1,61.9
13,CCCc1ccc(-c2cc(C(=O)N/N=C/c3ccc([N+](=O)[O-])o3)c3ccccc3n2)cc1,93.3
14,CC1(C)N=C(N)N=C(N)N1c1cccc(CC(=O)Nc2ccccc2)c1,85.3
15,O=c1cc(C(Cl)(Cl)Cl)oc2c1ccc1ccccc12,65.3
16,CCOc1cc(NC(=O)CCl)c(OCC)cc1NC(=O)CCl,98.5
17,Nc1c(-c2ccccc2)cnc2cc(-c3ccccc3)nn12,67.4
18,O=S(=O)(c1ccc(Br)cc1)N1CCN(c2ccc3nnc(-c4ccccc4)n3n2)CC1,64.3
19,Cc1ccc(C(=O)Nc2ncc(C)s2)s1,79
20,COn1c(SC2CCCCC2)nc2ccccc2c1=O,60.1

# Reference: PubChem BioAssay
